Experimental data taken from PubChem BioAssay (NCATS).
Results filed as inconclusive are left out. Where a structure was tested more than once in an assay, its records may differ in their call. Calls of active or inactive are those of the source. The call rests on the fitted dose curve; in most records, active means well fitted curve in the direction sought with a large enough effect; inconclusive means small, poorly fitted or top-dose-only effect, or another doubt; inactive means no such curve, though single readings can be large; an effect the other way counts as inactive or inconclusive.

Assays:
[1] = molecular target: Beta-2 adrenergic receptor (Homo sapiens) (UniProt P07550); assay: qHTS validation assay of beta-arrestin-biased ligands of beta2-adrenergic receptor (AID 485366)
Chain of Beta-2 adrenergic receptor (Homo sapiens) (P07550 whole entry, looked up): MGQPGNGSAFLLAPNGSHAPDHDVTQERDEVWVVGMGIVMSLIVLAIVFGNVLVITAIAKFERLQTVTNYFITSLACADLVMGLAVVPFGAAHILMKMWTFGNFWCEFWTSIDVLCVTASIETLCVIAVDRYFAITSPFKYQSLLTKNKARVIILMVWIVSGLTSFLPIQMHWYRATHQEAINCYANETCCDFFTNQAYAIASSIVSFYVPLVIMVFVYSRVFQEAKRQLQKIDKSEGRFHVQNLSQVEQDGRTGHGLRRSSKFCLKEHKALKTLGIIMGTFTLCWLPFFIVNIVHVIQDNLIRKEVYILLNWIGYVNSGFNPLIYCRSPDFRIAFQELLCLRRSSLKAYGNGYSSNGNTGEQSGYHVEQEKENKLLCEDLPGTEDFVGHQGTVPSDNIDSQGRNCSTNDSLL
Outline: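 Values derive from curve-fitted %Activity of a luminescent beta-arrestin recruitment reporter; compounds tested up to 46 microM on Tango cells for 18 hr at 37 degrees C, 5% CO2.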

[2] = Quantitative high throughput screen for delayed death inhibitors of the malarial parasite plastid, 96 hour incubation (AID 488745); further: nearly all actives have a fitted effect of over 70% in size; further: potency means the concentration at half of the fitted maximal effect
Outline: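 Infected erythrocytes were added to compound in Albumax-supplemented RPMI 1640 at 0.1% parasitemia and 2% hematocrit (final), incubated 96 h at 37 C under 5% CO2, then luciferase reagent was added and luminescence measured.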

[3] = molecular target: Thioredoxin reductase 1, cytoplasmic (Rattus norvegicus) (UniProt O89049); assay: qHTS Assay for Substrates of Mammalian Selenoprotein Thioredoxin Reductase 1 (TrxR1) (AID 488772);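 further: NADPH fluorescence in the first read after selenite addition and not the 8 min delta; series mostly up to about 57 µM; a drop in NADPH fluorescence below the no-compound background marks a TrxR1 substrate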
Chain of Thioredoxin reductase 1, cytoplasmic (Rattus norvegicus) (O89049 whole entry, looked up): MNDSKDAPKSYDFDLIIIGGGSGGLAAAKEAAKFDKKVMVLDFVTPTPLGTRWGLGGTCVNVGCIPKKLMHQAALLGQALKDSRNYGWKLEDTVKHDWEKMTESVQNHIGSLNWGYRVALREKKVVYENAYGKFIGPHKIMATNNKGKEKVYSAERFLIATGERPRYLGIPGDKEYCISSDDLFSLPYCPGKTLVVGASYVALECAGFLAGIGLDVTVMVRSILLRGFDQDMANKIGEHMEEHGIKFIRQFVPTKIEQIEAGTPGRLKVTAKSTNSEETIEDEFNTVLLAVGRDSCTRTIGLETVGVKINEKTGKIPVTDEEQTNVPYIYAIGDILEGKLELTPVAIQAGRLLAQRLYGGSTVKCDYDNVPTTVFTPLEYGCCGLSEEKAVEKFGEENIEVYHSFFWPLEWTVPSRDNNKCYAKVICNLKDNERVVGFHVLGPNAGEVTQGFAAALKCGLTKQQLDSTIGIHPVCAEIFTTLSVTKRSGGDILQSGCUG
Outline: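 Quantitative HTS in Tris-HCl buffer at pH 7.5 with EDTA and Tween-20, using rat TrxR1, 400 uM NADPH and 400 uM selenite (final). A fall in initial NADPH fluorescence relative to background marked substrate behaviour.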

[4] = molecular target: Flap endonuclease 1 (Homo sapiens) (UniProt P39748); assay: qHTS Validation Assay for the Inhibitors of Human Flap endonuclease 1 (FEN1) (AID 488816); further: potency means the concentration at half of the fitted maximal effect
Chain of Flap endonuclease 1 (Homo sapiens) (P39748 whole entry, looked up): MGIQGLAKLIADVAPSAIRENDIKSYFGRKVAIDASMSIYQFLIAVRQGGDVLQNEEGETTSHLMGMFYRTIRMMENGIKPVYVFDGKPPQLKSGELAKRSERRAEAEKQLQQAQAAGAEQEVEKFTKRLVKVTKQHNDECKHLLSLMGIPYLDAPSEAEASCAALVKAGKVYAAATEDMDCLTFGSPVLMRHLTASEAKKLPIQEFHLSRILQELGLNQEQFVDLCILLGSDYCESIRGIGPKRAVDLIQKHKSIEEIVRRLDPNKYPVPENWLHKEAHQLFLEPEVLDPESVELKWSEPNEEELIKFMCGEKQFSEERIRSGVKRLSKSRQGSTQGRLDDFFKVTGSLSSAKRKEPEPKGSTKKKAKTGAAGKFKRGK
Outline: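 FEN1, dispensed as a 10 nM reagent, was preincubated with pin-transferred compounds for 15 min at room temperature before substrate was added (50 nM final). Plates were read at 0 and 15 min, and a four-parameter Hill equation was fitted to the concentration-response data.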

[5] = molecular target: M-phase phosphoprotein 8 (Homo sapiens) (UniProt Q99549); assay: qHTS Validation Assay for Inhibitors for MPP8 Chromodomain Interactions with Methylated Histone Tails (AID 488949); further: nearly all actives have a fitted effect of over 55% in size; further: potency means the concentration at half of the fitted maximal effect
Chain of M-phase phosphoprotein 8 (Homo sapiens) (Q99549 whole entry, looked up): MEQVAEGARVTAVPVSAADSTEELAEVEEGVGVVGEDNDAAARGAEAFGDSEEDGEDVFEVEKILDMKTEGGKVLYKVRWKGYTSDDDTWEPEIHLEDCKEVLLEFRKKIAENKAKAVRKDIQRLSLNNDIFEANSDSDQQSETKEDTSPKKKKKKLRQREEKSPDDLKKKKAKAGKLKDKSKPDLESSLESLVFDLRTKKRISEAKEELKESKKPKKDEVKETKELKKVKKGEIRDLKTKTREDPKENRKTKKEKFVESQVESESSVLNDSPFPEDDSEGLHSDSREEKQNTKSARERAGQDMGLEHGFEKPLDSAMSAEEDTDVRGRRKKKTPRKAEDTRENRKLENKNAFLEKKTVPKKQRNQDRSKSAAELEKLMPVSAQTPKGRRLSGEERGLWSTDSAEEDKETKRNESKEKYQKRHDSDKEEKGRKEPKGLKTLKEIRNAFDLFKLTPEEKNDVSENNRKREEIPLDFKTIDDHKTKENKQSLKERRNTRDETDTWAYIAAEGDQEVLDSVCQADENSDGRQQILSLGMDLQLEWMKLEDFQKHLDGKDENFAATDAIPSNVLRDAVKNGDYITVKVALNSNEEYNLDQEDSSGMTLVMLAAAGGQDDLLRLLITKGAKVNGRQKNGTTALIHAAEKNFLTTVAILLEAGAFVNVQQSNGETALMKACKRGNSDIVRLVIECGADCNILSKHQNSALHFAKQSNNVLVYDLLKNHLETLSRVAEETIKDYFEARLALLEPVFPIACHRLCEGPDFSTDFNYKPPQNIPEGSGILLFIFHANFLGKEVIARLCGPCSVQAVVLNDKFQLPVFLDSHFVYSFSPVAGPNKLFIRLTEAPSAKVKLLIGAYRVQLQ
Outline: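 Chemiluminescent proximity assay: histidine-tag capture via nickel acceptor beads, biotin peptide via streptavidin donor beads. Protein and peptide each at 50 nM, pH 7.4, with 30 min incubations at room temperature for complex formation, compound exposure and bead binding.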

[6] = molecular target: Methanococcus maripaludis chaperonin (MmCpn) (UniProt Q6LX38); assay: High-Throughput Screening for Modulators of Cytosolic Chaperonin Activity: MmCpn Primary Screen (AID 488978)
Chain of Methanococcus maripaludis chaperonin (MmCpn) (Q6LX38 1-543): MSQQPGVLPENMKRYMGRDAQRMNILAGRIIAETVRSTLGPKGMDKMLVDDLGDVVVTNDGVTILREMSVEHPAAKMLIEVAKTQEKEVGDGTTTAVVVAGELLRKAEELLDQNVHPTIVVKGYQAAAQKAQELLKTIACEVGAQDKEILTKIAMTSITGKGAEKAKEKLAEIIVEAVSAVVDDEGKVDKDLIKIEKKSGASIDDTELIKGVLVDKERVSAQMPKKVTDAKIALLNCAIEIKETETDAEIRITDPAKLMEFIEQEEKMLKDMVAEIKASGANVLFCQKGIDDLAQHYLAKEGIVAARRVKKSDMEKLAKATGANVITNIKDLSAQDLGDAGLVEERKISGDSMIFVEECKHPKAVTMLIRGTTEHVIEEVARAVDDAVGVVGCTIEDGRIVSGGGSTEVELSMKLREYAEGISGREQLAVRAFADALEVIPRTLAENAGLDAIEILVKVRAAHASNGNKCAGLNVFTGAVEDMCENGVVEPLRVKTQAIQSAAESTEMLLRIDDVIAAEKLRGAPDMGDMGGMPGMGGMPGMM
Outline: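 HTRF readout (320 nm excitation, 590/665 nm emission) of ADP generated by 50 nM MmCpn hydrolysing 30 uM ATP during 10 min at 37C; compound preincubated 5 min RT.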

[7] = Quantitative high throughput screen for delayed death inhibitors of the malarial parasite plastid, 48 hour incubation (AID 488752); further: nearly all actives have a fitted effect of over 65% in size; further: potency means the concentration at half of the fitted maximal effect
Outline: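 Readout is firefly luciferase luminescence from a reporter integrated into the parasite genome, with lower signal taken as inhibited growth. Infected red cells (0.1% parasitemia, 2% hematocrit final) are cultured with compound for one 48 h cycle at 37 C.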

[8] = molecular target: Chromobox protein homolog 1 (Homo sapiens) (UniProt P83916); assay: qHTS Validation Assay for Inhibitors of HP1-beta Chromodomain Interactions with Methylated Histone Tails (AID 488953); further: nearly all actives have a fitted effect of over 50% in size; further: potency means the concentration at half of the fitted maximal effect
Chain of Chromobox protein homolog 1 (Homo sapiens) (P83916 whole entry, looked up): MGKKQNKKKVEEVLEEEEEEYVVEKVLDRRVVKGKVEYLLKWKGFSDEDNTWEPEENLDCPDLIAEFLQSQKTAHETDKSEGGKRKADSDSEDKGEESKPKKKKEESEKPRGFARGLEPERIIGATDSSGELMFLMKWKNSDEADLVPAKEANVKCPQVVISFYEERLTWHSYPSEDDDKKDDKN
Outline: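 50 nM HP1-beta + 50 nM biotin-H3(1-18)K9me3, PBS pH 7.4, 0.01% Tween-20, 30 min RT; compound added, 30 min RT; AlphaScreen beads 10 ug/mL final, 30 min dark; luminescence read.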

[9] = molecular target: Thioredoxin reductase 1, cytoplasmic (Rattus norvegicus) (UniProt O89049); assay: qHTS Assay for Inhibitors of Mammalian Selenoprotein Thioredoxin Reductase 1 (TrxR1) (AID 488773); details: Potency: inhibition; further: nearly all actives have a fitted effect of over 40% in size; further: potency means the concentration at half of the fitted maximal effect
Outline: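 Steps: enzyme (90 nM) plus NADPH (400 uM final), 5 min at ~22 deg C; compound added, 15 min; selenite (400 uM final) added; fluorescence followed for 8 min. Concentration-response curves derived from the normalized delta values.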

Measured: Potency

CO/N=C(\C(=O)N[C@@H]1C(=O)N2C(C(=O)O)=C(CSc3nc(=O)c(O)nn3C)CSC12)c1csc(N)n1 (some centres not stated)
inactive: [1] | [2] | [3] | [4] | [6]
44.7 µM (active) and inactive: [5]

O=c1ccc2c(OCCCCc3ccccc3)c3ccoc3cc2o1
not listed: [2] | [3] | [9]
inactive: all other assays above

OC[C@H]1O[C@H](n2cnc3c(N[C@H]4CCC[C@@H]4O)ncnc32)[C@H](O)[C@@H]1O
not listed: [2] | [7]
inactive: all other assays above

O=C(N[C@@H](Cc1ccccc1)C(=O)CCl)OCc1ccccc1
active: [9] 21.2 µM
not listed: [2]
inactive: all other assays above

CN1Cc2sccc2C(c2ccc(O)c(O)c2)C1 (configuration not stated)
active: [9] 16.8 µM
inactive: [1] | [3] | [4] | [5]

COc1ccc(NC(=O)c2ccc(-c3ccc(-c4noc(C)n4)cc3C)cc2)cc1N1CCN(C)CC1
inactive: [1] | [3] | [4] | [6]
active: [2] 4.65 µM | [5] 15.8 µM | [8] 31.6 µM

C=CCN1CCc2c(cc(O)c(O)c2Cl)C(c2ccccc2)C1 (configuration not stated)
inactive: [1] | [4] | [6]
39.8 µM (active) and inactive: [5]
active: [2] 3.7 µM

CC(C)[C@@H]1CC[C@@H](C)C[C@@H]1P(=O)(c1ccccc1)c1ccccc1
not listed: [2] | [7]
inactive: all other assays above

Nc1nc2c(nc(Br)n2C2OC3COP(=O)(O)O[C@@H]3C2O)c(=O)[nH]1 (some centres not stated)
not listed: [2] | [6] | [7]
inactive: all other assays above

CC(=O)SC1CC2=CC(=O)CC[C@]2(C)C2CC[C@@]3(C)C(CC[C@@]34CCC(=O)O4)C12 (some centres not stated)
not listed: [2] | [6] | [7]
inactive: all other assays above

c1ccc(CN2CCC3(CCCc4ccccc43)CC2)cc1
not listed: [2] | [7]
inactive: all other assays above

O=c1[nH]c2ccccc2c2ccccc12
not listed: [2] | [6]
inactive: all other assays above

C[C@@]1(C2CCCC2)Cc2cc(OCC(=O)O)c(Cl)c(Cl)c2C1=O
not listed: [2]
inactive: all other assays above

CCCCCCCCCCC(C)(C)C(=O)Nc1c(OC)cc(OC)cc1OC
not listed: [2] | [7]
inactive: all other assays above

CN1CCN(c2nc3cc(C(F)(F)F)ccc3n3cccc23)CC1
active: [7] 8.28 µM
not listed: [2] | [8]
inactive: all other assays above

Nc1nc2[nH]c(=O)cnc2c(=O)[nH]1
inactive: [1] | [2] | [4] | [5]

CN(C)S(=O)(=O)c1ccc2c(c1)/C(=C/c1cc3c([nH]1)CCCC3)C(=O)N2
inactive: [1] | [3] | [4]
17.8 µM (active) and inactive: [5]
active: [2] 3.7 µM

O=c1cc(-c2ccccc2)[nH]c2nc(Cl)ccc12
not listed: [3] | [7]
inactive: all other assays above

N=C(N)c1ccc(OCCCCCOc2ccc(C(=N)N)cc2)cc1 (tested in a mixture with another compound)
active: [7] 0.185 µM
not listed: [2] | [9]
inactive: all other assays above

O=C(O)c1ccccc1Nc1ccccc1
not listed: [2] | [8]
inactive: all other assays above

NC(=O)CC[C@H](N)C(=O)O
not listed: [2] | [3]
inactive: all other assays above

CN(CC[C@@H](Oc1ccc(C(F)(F)F)cc1)c1ccccc1)CC(=O)O
not listed: [2] | [7]
inactive: all other assays above

Cc1nc(N=Nc2ccc(C(=O)O)cc2)c(COP(=O)(O)O)c(C=O)c1O
inactive: [1] | [2] | [3] | [4] | [5]
active: [8] 50.1 µM

NCC(O)c1ccc(O)c(O)c1 (configuration not stated)
22.4 µM (active) and inactive: [5]
inactive: [1] | [2] | [3] | [6]
active: [4] 2.99 µM

CN1CC(O)C(O)C(O)C1CO (configuration not stated)
not listed: [2] | [7]
inactive: all other assays above

CCCCOc1cc(CC2CNC(=O)N2)ccc1OC (configuration not stated)
not listed: [2]
inactive: all other assays above

O=C1NC(=O)c2cc(Nc3ccccc3)c(Nc3ccccc3)cc21
inactive: [1] | [3] | [9] | [4] | [6]
active: [5] 31.6 µM

c1ccc2c(c1)CC(N1CCN(c3cccc4c3OCCO4)CC1)C2
inactive: [1] | [3] | [4] | [5] | [6]
active: [8] 0.006 µM

O=c1cc(O)cc(/C=C/c2ccc(O)c(O)c2)o1
active: [5] 5.32 µM
inactive: [1] | [3] | [9] | [6]

OC1(c2ccc(Cl)cc2)CCN(Cc2c[nH]c3ccccc23)CC1
inactive: [1] | [3] | [9] | [4] | [6]

CC(C)NC[C@H](O)COc1cccc2ccccc12
inactive: [3] | [9] | [5] | [8] | [6]
